HPGD block = inhibitors of human 15-hydroxyprostaglandin dehydrogenase (HPGD); purified HPGD, NADH fluorescence kinetic, PGE2 substrate; Potency, µM, actives largely listed as inhibitors; actives 4.3% (n = 150,000)
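20 nM HPGD preincubated 15 min at room temperature with compound in 50 mM Tris-HCl pH 8, 0.01% Tween 20. Started with 1 mM NAD+ and 30 uM prostaglandin E2; NADH fluorescence (360/450 nm) read 5 times over 30-s intervals, last minus first.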
PNC assembly inh = perinucleolar compartment assembly inhibition. PC3M PTB-GFP, PNC prevalence imaging, 16 h; active compounds read low. activity change (PNC), negative = inhibition, % at 10 µM. actives 3.1% (n = 140,000);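 active = readout at or below -70, meaning at least 70% loss of cells showing the perinucleolar compartment, a nuclear body marking cancer cells; inconclusive = readout between -30 and a set limit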
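Read-out is percentage of cells bearing a perinucleolar compartment, from automated 20x imaging of fixed, Hoechst-stained PC3M PTB-GFP cells. Cells were seeded 4 h, then exposed 16 h to compound (23 nl of library stock) in duplicate plates.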
ALDH1A1 block = ALDH1A1 (human) enzyme inhibition | P00352 | Purified ALDH1A1, NADH fluorescence, propionaldehyde substrate | AID 1030 | actives 7.3% (n = 220,000) | Potency, µM (top dose mostly 75.3 µM), usual class: inhibitors
Target sequence (P00352 whole entry, looked up): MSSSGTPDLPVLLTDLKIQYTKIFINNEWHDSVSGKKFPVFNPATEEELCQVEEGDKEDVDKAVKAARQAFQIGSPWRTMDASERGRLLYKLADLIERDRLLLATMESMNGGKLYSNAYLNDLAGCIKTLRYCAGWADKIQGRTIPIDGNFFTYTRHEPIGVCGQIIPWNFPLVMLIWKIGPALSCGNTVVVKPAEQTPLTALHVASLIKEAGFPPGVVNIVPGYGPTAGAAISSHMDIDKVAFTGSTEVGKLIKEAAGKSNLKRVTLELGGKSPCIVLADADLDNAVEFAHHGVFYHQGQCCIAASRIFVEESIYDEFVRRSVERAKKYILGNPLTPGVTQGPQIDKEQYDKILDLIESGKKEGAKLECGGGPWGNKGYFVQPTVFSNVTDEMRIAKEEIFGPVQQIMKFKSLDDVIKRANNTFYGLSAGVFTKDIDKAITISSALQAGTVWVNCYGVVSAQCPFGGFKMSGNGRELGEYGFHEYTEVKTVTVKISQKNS
A number is an active result; – = inactive; ? = inconclusive; · = not tested or not shown; [ ] = remark or other dose. Compounds with a hit are over-represented: about 11% of the library has one in this group of screens. Unless noted, calls come from the whole dose curve; as a rule, active = well fitted inhibition curve with a large enough effect (not every such curve was filed as active); inconclusive = small, poorly fitted or top-dose-only effect, or another doubt; inactive = no such curve, though single readings can be large or run the other way.

SMILES	HPGD block	PNC assembly inh	ALDH1A1 block
CS(=O)(=O)c1cnc(-c2cccnc2)nc1N	·	·	–
O=C(CCl)Nc1cc(-c2ccccc2)nn1-c1ccccc1	–	?	1.3µM
Cc1ccc(OCC(=O)NC(=S)Nc2cccc(NC(=O)c3ccccc3)c2)cc1	–	?	–
CC(=O)c1ccccc1OCCOCCOc1ccccc1C(C)=O	–	–	?
CN1C(=O)CC(C(=O)O)SC1=Nc1cccc(C(F)(F)F)c1 (stereo unspecified)	·	–	–
Cc1nc2nc(C)c(CCC(=O)NCc3ccc4c(c3)OCO4)c(C)n2n1	–	?	–
COc1cc(C[C@H]2C(=O)OC[C@@H]2Cc2ccc(OC)c(OC)c2)ccc1O	–	·	–
Cc1cnc(CNc2ncncc2-c2c(C)noc2C)cn1	·	·	–
CN(CC(=O)O)Cc1nc2ccccc2[nH]1	–	?	–
O=C(N/N=C\c1cc(Cl)ccc1O)c1ccc(S(=O)(=O)N2CCCCC2)cc1	–	–	–
CCCCc1nc2sc3c(c2c(=O)[nH]1)CCC3	·	–	?
Cc1ccc(C2c3sc(=O)[nH]c3SC3C(=O)NC(=O)C32)cc1 (stereo unspecified)	–	–	?
Cc1nn(-c2ccc(F)cc2)c(Cl)c1/C=C/C(=O)N1CCNC(=O)C1	·	·	–
COc1ccc(C2(NC(C)=O)CCN(C(=O)c3cccs3)CC2)cc1	–	–	?
COCCCN=C1NN=C(c2cc(C)n(Cc3ccccc3Cl)c2C)CS1	·	·	25µM
Cn1c(SCC(=O)Nc2ccccc2F)nnc1-c1ccc(S(=O)(=O)N2CCOCC2)cc1	–	?	?
CCC(=O)N1CCc2cc(S(=O)(=O)NCCCOC)ccc21	28.2µM	–	20µM
CC1Cc2cc(/C(O)=C3/C(=O)C(=O)N(CCN4CCOCC4)C3c3cccc(Cl)c3)ccc2O1 (stereo unspecified)	28µM	?	11µM
COc1ccc(NC(=O)CC2SC3=NCCN3C2=O)cc1 (stereo unspecified)	·	·	–
Cc1ccccc1NC(=S)NN1CCN(C)CC1	–	–	–
CCCSc1nnc(Sc2nnnn2-c2ccccc2)s1	–	–	11.2µM
COc1ccc(Cl)cc1NS(=O)(=O)c1ccc(S(=O)(=O)N2CCCC2)cc1	–	–	28µM
C=CCSc1n[nH]c(-c2ccc(OCCC)cc2)n1	?	–	–
CNc1nn(-c2cccc(Cl)c2)nc1N	–	?	2µM
Oc1c(N=NC(=S)Nc2ccccc2F)c2ccccc2n1Cc1ccc(Cl)cc1	·	·	10µM
SMILES	HPGD block	PNC assembly inh	ALDH1A1 block
CC(C)CC1NC(=O)N(CC(=O)N2CCN(S(=O)(=O)c3ccccc3)CC2)C1=O (stereo unspecified)	–	–	–
CCN(CC)CCNC(=O)C(=O)NCC1OCCN1S(=O)(=O)c1ccc2c(c1)OCCO2 (stereo unspecified)	·	·	–
CCOc1ccc(-n2c(=S)sc3c(=O)[nH]c(SCC(=O)N4CCC(C)CC4)nc32)cc1	–	–	–
CN(C)/C=N/c1sc2c(c1C#N)CC(C)(C)NC2(C)C	–	?	–
COc1ccc(CCNC(=O)CCC2COc3ccccc3O2)cc1OC (stereo unspecified)	–	–	13µM
COc1ccccc1NC(=S)NCCN1CCOCC1	–	?	–
Cc1ccc(CNC(=O)[C@H](C)[C@@H]2C[C@@]2(C)[C@@H](NC(=O)OCc2ccccc2)c2ccccc2)o1	–	·	?
COc1ccccc1OCc1ccc(C(=O)N2CCN3CCCC3C2)cc1 (stereo unspecified)	20µM	–	?
CCOC(=O)C(C)Sc1nc2c(c(=O)[nH]c(=O)n2C)n1C/C=C(/C)Cl (stereo unspecified)	22.4µM	–	7.08µM
COC(Cc1n[nH]c(=S)n1-c1ccc(Cl)cc1)OC	?	?	–
COc1cc(C(=O)/C=C/Nc2ccc(NC(C)=O)cc2)cc(OC)c1OC	28µM	-95	–
Cc1ccc2cc(CN(Cc3ccc4c(c3)OCO4)Cc3nnnn3Cc3ccco3)c(=O)[nH]c2c1C	–	–	?
O=c1c2cc3c(cc2[nH]c(=S)n1C1CCN(Cc2ccccc2)CC1)OCO3	·	·	–
O=C(CCN1CCOCC1)c1ccc(Br)cc1	·	·	0.1µM
COc1ccc(OC)c(-n2c(-c3ccccc3)n[nH]c2=S)c1	?	–	?
O=C(/C=C/c1ccc(Cl)cc1Cl)N1CCN(c2ccc([N+](=O)[O-])c(N3CCOCC3)c2)CC1	–	–	?
COC(=O)CNC(=O)CN1C(=O)N(c2ccc(Cl)cc2)C(N(O)C(=O)Nc2ccc(Cl)cc2)C1(C)C (stereo unspecified)	–	–	?
O=C(CN1CCOCC1)Nc1ccccc1-c1ccccc1	–	–	14µM
Cc1occc1-c1nnc(SCC(=O)c2ccc(F)cc2)n1Cc1ccco1	?	–	?
Cc1ccnc(NC2(C(F)(F)F)N=C(c3ccccc3)NC2=O)c1 (stereo unspecified)	–	–	–
Cc1ccccc1-n1nnnc1SC(C)C(=O)NC1CCCc2ccccc21 (stereo unspecified)	–	–	4.5µM
NNC(=O)Cn1c(-c2nonc2N)nc2ccccc21	·	·	–
Cc1cc(NC(=O)CC(F)(F)F)n(-c2ccccc2)n1	·	·	–
Cc1cc(C(=O)CSc2nc3ccccc3[nH]2)c(C)n1Cc1ccco1	–	?	?
Cc1cc(C)n2nc(NCc3cccc(Br)c3)nc2n1	?	–	?
SMILES	HPGD block	PNC assembly inh	ALDH1A1 block
COc1ccccc1N1CCN(C(=O)/C=C/c2ccco2)CC1	–	–	–
CCOC(=O)c1ccc(NC(=O)CSc2ccc(-c3ccncc3)nn2)cc1	·	·	–
Cc1nn(C(C)C(=O)NCC2CCCO2)c(C)c1[N+](=O)[O-] (stereo unspecified)	·	·	–
CCn1c(CCn2c3ccccc3c3ccccc32)n[nH]c1=S	?	–	28.2µM
O=S(=O)(NCc1ccco1)c1ccc(S(=O)(=O)N2CCCCC2)cc1	–	?	?
O=S(=O)(c1cccc2c(Cl)cccc12)N1CCCNCC1	–	·	–
COc1ccc(N2C(=O)CC(Sc3nc(C)cc(C)c3C#N)C2=O)cc1 (stereo unspecified)	–	–	?
CCOC(=O)c1[nH]c2c(c1-c1ccccc1)C(=O)CC(c1ccc(OC)c(OC)c1)C2 (stereo unspecified)	–	–	13µM
CCOC(=O)CSc1nc2c(sc(=S)n2-c2ccccc2)c(=O)[nH]1	20µM	?	–
CC(C)N(C(=O)CSc1nnc(CN2CCCCCC2=O)n1-c1ccccn1)C(C)C	–	?	–
C[C@@H]1OC2C3=C(C(=O)[C@H]4O[C@@H]4[C@H]3O)[C@@H]1[C@H]1[C@H](C)OC=C3[C@H](O)[C@H]4O[C@H]4/C(=N\OCc4ccccc4)[C@@]321	·	·	–[13.5 µM]
CNc1ccc(Cl)nn1	·	·	–
COc1ccc(S(=O)(=O)N2CCN(C(=O)NC3CCCCC3)CC2)cc1OC	–	–	?
COc1ccc(N2C(=O)CC(Sc3nnc(-c4ccccc4)o3)C2=O)cc1 (stereo unspecified)	22.4µM	?	1.78µM
N#Cc1c(N2C(=O)Nc3ccccc3N2O)sc2c1CCCC2	·	·	–
Cc1cc(/C=N\NC(=O)CC(=O)NC2CCCCC2)c(C)n1-c1ccc(Cl)cc1	–	?	?
O=C(CSc1n[nH]c(-c2ccccc2)n1)NC(=O)NCc1ccco1	14µM	–	–
CCOc1cc(/C=C2\C(=O)N(Cc3ccco3)C(C)=C2C(=O)OC)ccc1O	·	·	16µM
Cc1ccc(NC(=O)c2sc(Cl)nc2-c2ccccc2)cc1C	–	–	–
Cc1cc(NC(=O)CSc2nnc(-c3ccc(Br)o3)n2Cc2ccccc2)no1	–	–	?
Cc1oc(-c2ccccc2)[n+]([O-])c1C	–	–	–
Oc1c(C(c2ccc(Cl)cc2)N2CCCC2)cc(Cl)c2cccnc12 (stereo unspecified)	·	·	14µM
Cn1c(SCCCC(=O)c2ccc(Br)cc2)nnc1-c1ccncc1	17.8µM	–	–
